Source: PubChem BioAssay (NCATS)
Several values for one entry are separate records, joined by “and”; a condition that tells them apart may be missing. Identical values can stand only once. A number with no mark means an inactive call. Results filed as inconclusive are left out. Activity calls are given as the source filed them. Unless noted, calls come from the whole dose curve; as a rule, active = well fitted curve in the direction sought with a large enough effect; inconclusive = small, poorly fitted or top-dose-only effect, or another doubt; inactive = no such curve, though single readings can be large; an effect the other way counts as inactive or inconclusive.

Experiments:
[1] = molecular target: Tyrosine-protein kinase Yes (Homo sapiens) (UniProt P07947); assay: qHTS for small molecule inhibitors of Yes1 kinase: Primary Screen (AID 686947); conditions: Yes1 kinase biochemical qHTS inhibition; series mostly up to 76.9 µM;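 note: plate controls were DMSO with enzyme for no effect and no-enzyme DMSO wells for full effect; nearly all actives have a fitted effect of over 60% in size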
Chain of Tyrosine-protein kinase Yes (Homo sapiens) (P07947 whole entry, looked up): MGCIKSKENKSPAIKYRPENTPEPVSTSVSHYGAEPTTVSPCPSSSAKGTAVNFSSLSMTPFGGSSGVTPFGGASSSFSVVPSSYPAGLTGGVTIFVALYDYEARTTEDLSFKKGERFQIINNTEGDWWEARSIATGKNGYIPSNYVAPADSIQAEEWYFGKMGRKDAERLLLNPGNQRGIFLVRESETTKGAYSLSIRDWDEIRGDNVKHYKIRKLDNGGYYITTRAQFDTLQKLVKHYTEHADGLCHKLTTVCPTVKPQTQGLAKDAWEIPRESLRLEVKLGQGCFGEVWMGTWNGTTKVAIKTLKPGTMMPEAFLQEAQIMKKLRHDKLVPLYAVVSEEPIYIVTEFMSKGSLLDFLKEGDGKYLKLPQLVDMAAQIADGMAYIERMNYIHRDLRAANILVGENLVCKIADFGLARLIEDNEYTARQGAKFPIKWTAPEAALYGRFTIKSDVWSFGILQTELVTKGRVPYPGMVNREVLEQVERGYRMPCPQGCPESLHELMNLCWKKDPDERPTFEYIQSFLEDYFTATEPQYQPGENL
Procedure, shortened: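 ADP-Glo luminescence readout; final 4 nM Yes1, 0.1 mM ATP, 0.3 mg/mL poly(E4Y), Tris pH 7.5, MgCl2, DTT, Brij-35. 20 min compound preincubation, 60 min reaction at RT. Normalized to DMSO wells with and without enzyme.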

[2] = qHTS for small molecule inhibitors of Yes1 kinase: Counter Assay (AID 686950); conditions: series mostly up to 76.9 µM;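 note: no kinase present so only ADP-Glo detection of a fixed ADP amount is tested; luminescence from ADP-Glo reporting ADP in a fixed ATP and ADP mixture; 0% = DMSO wells with ATP plus ADP and -100% = ATP-only wells without ADP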
Procedure, shortened: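 Luminescence read-out from ADP-Glo quantifies a fixed ADP amount (0.02 mM ADP with 0.08 mM ATP) after 60 min at room temperature; signal is normalized between DMSO wells with ATP/ADP and with 0.1 mM ATP alone.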

[3] = molecular target: Arylsulfatase A (Homo sapiens) (UniProt P15289); assay: qHTS screen for enhancers of Arylsulfatase A (ASA1): LOPAC Validation Assay (AID 720538); conditions: ASA enzyme activity, LOPAC qHTS enhancer assay; series mostly up to 57.5 µM; note: 0% is about no effect
Chain of Arylsulfatase A (Homo sapiens) (P15289 whole entry, looked up): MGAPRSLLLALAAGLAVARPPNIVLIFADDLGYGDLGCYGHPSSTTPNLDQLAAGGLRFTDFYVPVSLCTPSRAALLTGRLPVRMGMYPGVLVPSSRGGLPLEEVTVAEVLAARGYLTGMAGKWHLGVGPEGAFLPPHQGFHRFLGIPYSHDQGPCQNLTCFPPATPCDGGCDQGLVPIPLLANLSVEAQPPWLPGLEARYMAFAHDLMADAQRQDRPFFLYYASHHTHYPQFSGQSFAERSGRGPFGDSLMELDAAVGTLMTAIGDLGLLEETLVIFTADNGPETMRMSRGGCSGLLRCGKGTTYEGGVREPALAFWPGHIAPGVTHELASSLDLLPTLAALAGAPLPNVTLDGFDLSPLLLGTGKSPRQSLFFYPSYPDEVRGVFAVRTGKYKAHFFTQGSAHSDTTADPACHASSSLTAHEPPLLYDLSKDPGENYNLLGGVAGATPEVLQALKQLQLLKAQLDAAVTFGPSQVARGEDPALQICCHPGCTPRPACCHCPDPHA
Procedure, shortened: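 First, ASA-I179S fibroblasts from an MLD patient adhered for 6 hrs. Next, compounds were added for 48h. Then pNCS substrate (0.5mM final) with lysis buffer reacted 14h at room temperature before NaOH stop and fluorescence measurement.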

[4] = qHTS for compounds that reverse cellular toxicity of Amyloid beta (A-beta) peptide in yeast: LOPAC Validation Assay (AID 720559); conditions: yeast expressing A-beta; series mostly up to 46.1 µM;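 note: plate controls were DMSO for no effect and equimolar ferric chloride plus clioquinol rescue for full effect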
Procedure, shortened: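 Activity is expressed relative to DMSO and an equimolar ferric chloride/clioquinol mix. Compounds were pinned into medium with A-beta-expressing yeast, grown 48 hr at 30 C, then read by absorbance at 600 nm.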

[5] = qHTS for Activators of Parkin Expression: LOPAC Validation Assay (NLuc Reporter) (AID 720572;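 note: 0% = DMSO and 100% = positive control compound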); conditions: Parkin promoter NanoLuc reporter cells, luminescence, percent of positive control, DMSO as zero; series mostly up to 46.1 µM
Procedure, shortened: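 Parkin promoter-driven FLuc/NLuc neuronal reporter cells; 24 h plating, 7-pt dose response, 24 h at 37 C/5% CO2; FLuc then NanoLuc reagent, 10 min each, luminescence; DMSO/positive control normalized.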

[6] = qHTS for Activators of Parkin Expression: LOPAC Validation Assay (FLuc Reporter) (AID 720573;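 note: 0% = DMSO and 100% = positive control compounds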); conditions: Cell line, PRKN promoter firefly luciferase reporter, vehicle wells = 0, positive control = 100%; series mostly up to 46.1 µM
Procedure, shortened: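 A neuronal cell line harbouring FLuc and NLuc reporters behind the Parkin promoter was exposed to compounds for 24 h. Firefly luciferase signal, measured after 10 min with detection reagent, was scaled to DMSO and positive-control wells.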

[7] = molecular target: T1, Hexokinase-4 (Homo sapiens) + Glucokinase regulatory protein (Homo sapiens) (UniProt P35557+Q14397); assay: qHTS assay for inhibitors of recombinant human GCK-GKRP interaction: Diaphorase-coupled assay (AID 743205); conditions: G6PDH/diaphorase resorufin fluorescence; series mostly up to 57.5 µM
T1 sequence (P35557 whole entry, looked up): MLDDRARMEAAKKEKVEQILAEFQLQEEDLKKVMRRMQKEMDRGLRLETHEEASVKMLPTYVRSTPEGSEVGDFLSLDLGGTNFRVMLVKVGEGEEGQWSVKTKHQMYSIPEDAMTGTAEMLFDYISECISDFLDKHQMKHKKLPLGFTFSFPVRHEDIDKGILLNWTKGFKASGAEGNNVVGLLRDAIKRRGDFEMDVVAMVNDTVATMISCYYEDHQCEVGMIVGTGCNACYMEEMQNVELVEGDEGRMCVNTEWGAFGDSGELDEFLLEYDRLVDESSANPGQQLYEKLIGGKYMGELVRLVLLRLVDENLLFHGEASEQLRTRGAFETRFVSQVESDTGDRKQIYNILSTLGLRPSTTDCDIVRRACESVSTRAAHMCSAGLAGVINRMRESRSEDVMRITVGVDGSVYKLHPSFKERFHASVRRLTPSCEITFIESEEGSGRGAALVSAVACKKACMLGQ
T1 sequence (Q14397 whole entry, looked up): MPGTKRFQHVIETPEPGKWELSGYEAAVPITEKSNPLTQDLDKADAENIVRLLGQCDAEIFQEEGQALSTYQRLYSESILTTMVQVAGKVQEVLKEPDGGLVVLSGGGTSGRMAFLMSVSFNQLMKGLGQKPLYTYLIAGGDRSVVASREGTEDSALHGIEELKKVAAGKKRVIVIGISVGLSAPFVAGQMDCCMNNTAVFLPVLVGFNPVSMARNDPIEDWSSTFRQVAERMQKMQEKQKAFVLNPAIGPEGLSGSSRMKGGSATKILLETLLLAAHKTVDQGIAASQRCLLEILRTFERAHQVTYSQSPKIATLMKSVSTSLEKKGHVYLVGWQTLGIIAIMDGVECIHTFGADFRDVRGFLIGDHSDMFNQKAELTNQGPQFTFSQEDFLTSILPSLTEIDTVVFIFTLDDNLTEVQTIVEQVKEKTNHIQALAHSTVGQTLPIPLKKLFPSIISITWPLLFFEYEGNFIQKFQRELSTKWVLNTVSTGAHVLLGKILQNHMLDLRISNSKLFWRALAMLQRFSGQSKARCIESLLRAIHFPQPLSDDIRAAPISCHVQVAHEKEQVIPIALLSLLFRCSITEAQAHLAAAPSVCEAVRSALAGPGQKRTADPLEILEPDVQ
Procedure, shortened: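 Inhibitors of the GCK–GKRP complex relieve GKRP suppression of GCK, detected through a G6PDH–diaphorase cascade reducing resazurin. Human GST-GCK and FLAG-GKRP are used at 10 nM with 5 mM glucose and 0.4 mM ATP.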

[8] = molecular target: T1, Hexokinase-4 (Homo sapiens) + Glucokinase regulatory protein (Homo sapiens); assay: qHTS assay for inhibitors of recombinant human GCK-GKRP interaction: ADP-Glo assay (AID 743206); conditions: ADP-Glo luminescence, 60 min, 0% = vehicle-only wells with enzyme present; series mostly up to 76.9 µM;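 note: plate controls were DMSO plus enzyme for no effect and no enzyme for full effect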
Procedure, shortened: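 GST-GCK and FLAG-GKRP (15 nM each in the dispensed mix, with 2 uM S6P) react with 0.4 mM ATP and 5 mM glucose (final) in Hepes pH 7.6 for 60 min at room temperature. ADP is measured by ADP-Glo luminescence.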

[9] = molecular target: T1, Hexokinase-4 (Homo sapiens) + Glucokinase regulatory protein (Homo sapiens); assay: qHTS assay for inhibitors of recombinant human GCK-GKRP interaction: HTRF assay (AID 743207); conditions: recombinant GCK-GKRP HTRF binding, 60 min, with sorbitol-6-phosphate; series mostly up to 57.5 µM;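 note: 0% = DMSO with GCK present and -100% = DMSO wells lacking GCK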
Procedure, shortened: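 Steps: dispense GCK–GKRP complex (5 nM each, GST- and FLAG-tagged) with 2 uM S6P; pin in compounds; add XL665/Eu-cryptate-labelled antibodies; incubate 60 min at room temperature; read time-resolved FRET at 665 and 615 nm.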

[10] = qHTS Assay for Identifying Gametocytocidal Compounds (AID 743244);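 note: % is set by controls: 0 for no effect and ±100 for the full control effect; actives lower the fluorescent signal which means gametocytes are killed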; conditions: P. falciparum 3D7 stage III-V gametocytes, alamarBlue, 72 h; max response: active compounds read low
Procedure, shortened: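 Late gametocytes (III–V), P. falciparum 3D7; 72 h drug, then 24 h alamarBlue; resazurin reduction read by fluorescence.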

[11] = qHTS assay for small molecule agonists of the antioxidant response element (ARE) signaling pathway measured by Nrf2-dependant transcriptional activity (AID 720636; active = well fitted curve in the direction sought with a large enough effect in the repeat runs; an effect the other way counts as inactive or inconclusive;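 note: HepG2 cells with an ARE-driven luciferase reporter; % of control where 0% means no effect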); conditions: ARE-luc HepG2, Nrf2 luciferase reporter, 16 h; series mostly up to 92.4 µM
Procedure, shortened: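 ONE-Glo luminescence, read 30 min after reagent addition at room temperature, reflected ARE reporter activity in HepG2 cells that had been incubated with compound for 16 hr at 37 C in 1% dialyzed FBS.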

[12] = qHTS assay for small molecule agonists of the antioxidant response element (ARE) signaling pathway measured by Nrf2-dependant transcriptional activity - cell viability counter screen (AID 720653; active = well fitted curve in the direction sought with a large enough effect in the repeat runs; an effect the other way counts as inactive or inconclusive; note: % is set by controls: 0 for no effect and ±100 for the full control effect); conditions: ARE-bla HepG2 viability, CellTiter-Glo ATP luminescence, 16 h; active compounds read low
Procedure, shortened: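 Cytotoxicity counter screen: intracellular ATP quantified by CellTiter-Glo luminescence in the same ARE-bla HepG2 plates, after 16 h compound exposure and a 2 h beta-lactamase substrate step.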

[13] = qHTS assay for cell viability of HEK293 cells (AID 743288); conditions: ATP luminescence (CellTiter-Glo), 18 h, active compounds read low; note: % is set by controls: 0 for no effect and ±100 for the full control effect; nearly all actives have a fitted effect of over 50% in size
Procedure, shortened: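 The Tox21 protocol used parental HEK293 cells treated for 18 h at 37 C with compounds delivered by pintool; ATP-coupled luminescence after 30 min at room temperature gave viability.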

[14] = qHTS assay for cell viability of the p53RE-bla HCT-116 cell line (AID 743292); conditions: p53RE-bla HCT-116 viability, ATP luminescence, 16 h; series mostly up to 95 µM; note: % is set by controls: 0 for no effect and ±100 for the full control effect; nearly all actives have a fitted effect of over 55% in size
Procedure, shortened: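 After plating at 4,000 cells per well and a 5 h rest at 37 C, HCT-116 cells carrying p53RE-bla received test chemicals in DMSO. Sixteen hours later at 37 C, CellTiter-Glo was added and luminescence recorded following 30 min at room temperature.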

[15] = qHTS assay for small molecule antagonists of the retinoid-related orphan receptor gamma (ROR-gamma) signaling pathway - cell viability counter screen (AID 720652; active = well fitted curve in the direction sought with a large enough effect in the repeat runs; an effect the other way counts as inactive or inconclusive;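 note: CHO reporter cells with doxycycline-induced ROR-gamma expression; compound exposure lasted 16 hr before ATP read; % is set by controls: 0 for no effect and ±100 for the full control effect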); conditions: RORgamma reporter cell line viability counter screen; series mostly up to 92.2 µM
Procedure, shortened: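 Cytotoxicity is quantified via intracellular ATP (CellTiter-Glo luminescence) in doxycycline-induced CHO ROR response element-luciferase reporter cells treated with compound for 16 hr at 37 C, 5% CO2.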

Which results are given for `COc1cc(F)c(F)c(Nc2ccc(I)cc2F)c1NS(=O)(=O)C1(CC(O)CO)CC1` (stereo not given)?
outcome [1]: inactive; outcome [2]: inactive

For `COc1cc(O)c2c(c1)/C=C/C[C@H](O)[C@H](O)C(=O)/C=C\C[C@H](C)OC2=O`, which outcome [2] is on record?
Its outcome is “inactive”.

Which outcome [3] does the source give for `CN[C@H]1CC[C@@H](c2ccc(Cl)c(Cl)c2)c2ccccc21` here?
The outcome was “inactive”.

What about the outcome [4] of the same compound?
The outcome was “inactive”.

And the outcome [5]?
The outcome was “inactive”.

What about the outcome [6] of the same compound?
Its outcome is “inactive”.

What about the outcome [7] of the same compound?
Its outcome is “inactive”.

And the outcome [8]?
The outcome was “inactive”.

What about the outcome [9] of the same compound?
Its outcome is “inactive”.

Which max response [10] does the source give for `CC(C)(C)NC(=O)[C@H]1CC[C@H]2[C@@H]3CC=C4C=C(C(=O)O)CC[C@]4(C)[C@H]3CC[C@]12C` here?
The max response was -20.3%.

For `CCCC(CCC)C(N)=O`, which max response [10] is on record?
The max response was -4.93%.

Which outcome [4] does the source give for `NCCCC(=O)O` here?
Its outcome is “inactive”.

What about the outcome [5] of the same compound?
Its outcome is “inactive”.

What about the outcome [6] of the same compound?
Its outcome is “inactive”.

And the outcome [7]?
Its outcome is “inactive”.

And the outcome [8]?
Its outcome is “inactive”.

And the outcome [9]?
The outcome was “inactive”.

And the max response [10]?
The max response was 8.69% and -6.82%.

Which max response [10] does the source give for `C[N+](C)(CCCCCC[N+](C)(C)C1c2ccccc2-c2ccccc21)C1c2ccccc2-c2ccccc21` here?
Its max response is -0.956%.

For `O=S(=O)(c1ccccc1)N(CC(F)(F)F)c1ccc(C(O)(C(F)(F)F)C(F)(F)F)cc1`, which outcome [11] is on record?
Its outcome is “inactive”.

What about the max response [12] of the same compound?
Its max response is -21.3%.

For `CO/N=C(\C(=O)N[C@@H]1C(=O)N2C(C(=O)OCOC(=O)C(C)(C)C)=C(/C=C\c3scnc3C)CS[C@H]12)c1csc(N)n1`, which max response [10] is on record?
Its max response is -6.43%.

For `O.O=C([O-])CC([S-])C(=O)[O-].[Au+].[Na+].[Na+]` (stereo not given), which max response [10] is on record?
The max response was -19.1%.

Which max response [10] does the source give for `CCCN(CC)C(CC)C(=O)Nc1c(C)cccc1C` (stereo not given) here?
The max response was 0.657%.

Which max response [10] does the source give for `NCCCC[C@H](NC(=O)[C@@H]1CCCN1C(=O)[C@@H]1CSSC[C@H](N)C(=O)N[C@@H](Cc2ccc(O)cc2)C(=O)N[C@@H](Cc2ccccc2)C(=O)N[C@@H](CCC(N)=O)C(=O)N[C@@H](CC(N)=O)C(=O)N1)C(=O)NCC(N)=O` here?
The max response was -14.9% and -14.7%.

Which max response [10] does the source give for `C1CNCCN1` here?
The max response was -4.23%.

What does the source list for `CCCCCCCC/C=C\CCCCCCCC(=O)OC[C@@H](O)[C@H]1OC[C@H](O)[C@H]1O`?
outcome [11]: inactive; max response [12]: 4.25%; max response [10]: -9.22%; max response [13]: -9.48%; outcome [14]: inactive

Which results are given for `O=C(O)CC(O)(CC(=O)O)C(=O)O`?
outcome [15]: inactive; max response [12]: 1.31% and -9.81% and -4.69%; max response [10]: -12%; max response [13]: -6.07% and -4.96% and -7.26%; outcome [14]: inactive

With `COc1ccc(CNCC(O)COc2ccc3[nH]c(=O)ccc3c2)cc1OC` (stereo not given) as the compound, how does the max response [10] read?
The max response was -1.67%.

Which max response [10] does the source give for `C/C(=C(\CCOC(=O)c1ccccc1)SS/C(CCOC(=O)c1ccccc1)=C(/C)N(C=O)Cc1cnc(C)nc1N)N(C=O)Cc1cnc(C)nc1N` here?
The max response was 9.71%.

For `O=S(O)CO`, which max response [10] is on record?
Its max response is 18.2%.

Which max response [10] does the source give for `NCCC[C@H](N)C(=O)O` here?
Its max response is -1.29%.

For `CCC(=O)Oc1ccc2c(c1)CC[C@@H]1[C@@H]2CC[C@]2(C)[C@@H](OC(=O)CC)CC[C@@H]12`, which max response [10] is on record?
Its max response is -6.54%.

With `CS(=O)(=O)OCCCNCCCOS(C)(=O)=O` as the compound, how does the max response [10] read?
The max response was -15.1%.

With `COc1ccc(CCNCC(O)COc2cccc(C)c2)cc1OC` (stereo not given) as the compound, how does the max response [10] read?
The max response was 11.3%.

What does the source list for `CCCCCCCCCC(=O)O`?
outcome [11]: inactive; outcome [15]: inactive; max response [12]: -4.59% and -4.9%; max response [10]: 10.1%; max response [13]: -4.02% and 2.71%; outcome [14]: inactive
